mHtt clearance: mutant huntingtin protein clearance; 47,000 tested, 0.42% active; HeLa Exon1htt(103Q)mCFP, aggregate imaging; zero = plate's median compound well; AID 853; inhibition, % at 1.5 µM;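 active means inhibition of aggregate fluorescence above about 70%, also judged a hit by eye on the cell image, limit read from the data, passing the limit was not always enough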;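 further: cells exposed to compound for three days before fixation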
Hsp90 inh: displaces geldanamycin probe from tumor Hsp90 | NCI-N417 lysate Hsp90, Cy3B-geldanamycin FP displacement | inhibition, % at 30 µM | 64,000 tested, 0.35% active | AID 429;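 active means inhibition above 50%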
CatS inh: blocks human cathepsin S protease activity; AID 501; 62,000 tested, 0.06% active; recombinant cathepsin S, AMC dipeptide fluorescence, pooled mixtures; inhibition, %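 (tested at 5 µM per compound within 10-compound mixtures)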; in the data active means inhibition above about 32%, passing the limit was not always enough
Target sequence (P25774 115-331 limits assumed): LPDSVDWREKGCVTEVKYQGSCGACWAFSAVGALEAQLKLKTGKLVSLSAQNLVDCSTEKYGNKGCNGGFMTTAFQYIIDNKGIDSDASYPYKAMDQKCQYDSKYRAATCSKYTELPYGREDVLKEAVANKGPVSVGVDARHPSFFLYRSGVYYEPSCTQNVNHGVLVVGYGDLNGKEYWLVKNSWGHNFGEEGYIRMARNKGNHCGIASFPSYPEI
CatB mix inh: inhibitors of human cathepsin B in compound mixtures | P07858 | Purified cathepsin B, AMC dipeptide fluorescence | inhibition, %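 (ten-compound pools at 5 µM per compound and 50 µM total)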 | 62,000 tested, 0.06% active | AID 488; in the data active means inhibition above about 22%, passing the limit was not always enough
CatL block: blocks human cathepsin L protease activity; 58,000 tested, 0.17% active; inhibition, %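 (tested at 10 µM)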; AID 460; purified cathepsin L, fluorogenic substrate, fluorescence; in the data active means inhibition above about 45%
CatB block: blocks human cathepsin B protease activity. purified cathepsin B, fluorogenic substrate, fluorescence. inhibition, %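 (tested at 10 µM)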. 63,000 tested, 0.1% active. AID 453; in the data active means inhibition above about 21%
Hits are given with their value; 0 = inactive; - = no result given. This is a sample that favours compounds with a hit; in the whole collection about 0.71% have one here.

SMILES | mHtt clearance | Hsp90 inh | CatS inh | CatB mix inh | CatL block | CatB block
C=CCN1CCc2c(cc(O)c(O)c2Br)[C@@H](c2ccccc2)C1 | - | 81 | - | - | - | -
CN(C)C=Nc1c(Br)cc(Br)c2nonc12 | 91 | 53 | 0 | 0 | 0 | -
CC(=O)C1=C(O)C(=O)N(Cc2ccccc2)C1c1ccco1 (stereo not drawn) | - | 0 | 0 | 0 | 0 | 0
CN1CCc2cc(Cl)c(O)cc2[C@@H](c2ccccc2)C1 | - | 0 | - | - | - | -
O=C(O)c1ccccc1NS(=O)(=O)c1cccc2cccnc12 | 77 | 0 | 0 | 0 | - | 0
Cc1ccc(C2NC(=O)c3c(sc4c3CCN(C)C4)N2)s1 (stereo not drawn) | 0 | 0 | 0 | 0 | 55 | 0
COc1cc(N)c2nccc(Cl)c2c1 | - | 0 | - | - | - | -
CN1CCN(S(=O)(=O)c2ccc(Br)s2)CC1 | - | 0 | 0 | 0 | 97 | 0
